Test results: PubChem BioAssay (NCI)
Compounds without any hit were thinned out: in the full panel of roughly 83,000, 20% have a hit.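 Compound tested at a single concentration for 48 hours in 96-well plates; a percent growth value below 10 was scored as active.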 Activity calls are given as the source filed them.

Each compound was assayed on UACC-62 melanoma (assay: NCI-60 one-dose screen, 48 h (100 = growth as untreated, 0 = no growth, -100 = all killed)). Conditions: 10 µM unless noted.
Experimental: Growth inhibition of the UACC-62 human tumor cell line is measured as a screen for anti-cancer activity. Cells are grown in 96 well plates and exposed to the test compound for 48 hours. Compounds are tested at a single concentration, which is 10^-5 M for most compounds. The reported endpoint is percent growth (GI% or GIPRCNT), where numbers from 0 - 100% represent growth inhibition, and numbers from -100% - 0 represent cell death. For example, a value of 40 represents 60% growth inhibition. A value of 0 means no net growth occurred over the course of the experiment. A value of -40 indicates 40% of cells at the beginning of the experiment died by the end of the experiment. A value of -100 means all cells are dead at the end of the experiment.
NCI-60 Human Tumor Cell Lines Screen was performed using the standard one-dose NCI protocol, which is described in more detail at https://dtp.cancer.gov/discovery_development/nci-60/default.htm.
Compounds with GIPRCNT values below 10 were considered active. Activity score was based on GIPRCNT using the following formula: […]
Score is 0 for GIPRCNT values of 100 or above, 50 for GIPRCNT values of 0, and 100 for GIPRCNT values of -100.

| Structure (SMILES) | growth |
| --- | --- |
| CCN(CC)CCOc1ccc2c(-c3ccccc3)c(-c3ccc(OC)cc3)c(=O)oc2c1 | -15% (active) |
| O=c1oc2ccccc2cc1-c1nn(-c2ccccc2)cc1-c1nn[nH]n1 | 93.3% (inactive) |
| Cn1cc(-c2csc(-c3cn(CCCN4CCOCC4)c4ccc(F)cc34)n2)c2cccnc21 | 72.2% (inactive) |
| COc1ccc(-c2cc(C(=O)N3N=C(c4ccc(N)cc4)CC3c3ccc(Cl)cc3)c3ccccc3n2)cc1 (stereo not given) | 38.3% (inactive) |
| C=CCn1cc(-c2nc3ccccc3s2)c2cc(-c3ccc4c5c(cccc35)C(=O)N(CCO)C4=O)ccc21 | 94.9% (inactive) |
| COCCOC(C)C(/C=N/NC(N)=S)=N/NC(N)=S (stereo not given) | 67.1% (inactive) |
| O=C(NCCNC(c1ccccc1)C(NCCNC(=O)c1ccccc1)c1ccccc1)c1ccccc1 (stereo not given) | 85.2% (inactive) |
| COc1cc(Cc2cc(-c3ccccc3)nn(Cc3ccccc3)c2=O)cc(OC)c1OC | 37.7% (inactive) |
| COc1cc2c(cc1-c1c(C)noc1C)ncc1nc(CN3CCOCC3)n([C@H](C)COC(F)F)c12 | 17.4% (inactive) |
| COc1ccc(CNc2ccc3nc(NC(=O)CN4CCCCCC4)sc3c2)cc1 | 73.8% (inactive) |
| c1cc(OCCCCCOc2cccc(-c3nc4ccccc4[nH]3)c2)cc(-c2nc3ccccc3[nH]2)c1 | 8.55% (active) |
| O=C(/C=C/C12c3ccccc3C(c3ccccc31)C1C(=O)NC(=O)C12)c1ccc(I)cc1 (stereo not given) | 51.9% (inactive) |
| Cc1cc(=O)oc2cc(Oc3nc(Br)cn4c(Br)cnc34)ccc12 | 85.2% (inactive) |
| Cc1nc(N/N=C/c2cn(-c3ccccc3)nc2-c2cc3ccccc3oc2=O)sc1N=Nc1ccccc1 | 71% (inactive) |
| CCn1cc(C(=O)O)c(=O)c2cc(F)c(N3CCN(CC(=O)Nc4ccccc4)C(C)C3)c(F)c21 (stereo not given) | 78.2% (inactive) |
| O=C(CN1C(=O)S/C(=C\C(Cl)=C\c2ccccc2)C1=O)NC1CCS(=O)(=O)C1 (stereo not given) | 72.1% (inactive) |
| CCOC(=O)C/C(=N\Nc1cc(=O)[nH]c2ccc(OC)cc12)C(=O)OCC | 90.4% (inactive) |
| O=CCCCOCc1ccccc1 | 95.2% (inactive) |
| Cc1cc(C)c2c(c1)N(C)c1ncnc(-n3c(C)nc4cc(C)ccc43)c1CC2C (stereo not given) | 31.6% (inactive) |
| Cc1cc(O)cc(-c2nn(C)cc2-c2cc(N3CCOCC3)nc(-c3cccnc3)n2)c1 | 18.1% (inactive) |

| Structure (SMILES) | growth |
| --- | --- |
| CS(=O)(=O)Nc1cc(-c2ccc3ncnc(Nc4ccc(F)c(Cl)c4)c3c2)ccc1Cl | 53.8% (inactive) |
| Cc1ccc(Cc2cnc(NC(=O)/C=C/c3ccc(C)o3)s2)cc1 | 31.9% (inactive) |
| C=C1C(=O)O[C@@H]2C3C(=C(C)CC[C@@H]12)CC1O[C@]13C (stereo not given in full) | 74.6% [6.75 µM] (inactive) |
| O=C(Nc1cc(Cl)ccc1O)c1ccccc1Nc1ccnc(C(F)(F)F)c1 | 23.1% (inactive) |
| O=c1ccc2ccc(OCCN3CCCCC3)cc2o1 | 94.1% (inactive) |
| CC(C)CCC[C@@H](C)[C@H]1CC[C@H]2[C@@H]3CC=C4c5sc(Nc6cc(C(F)(F)F)cc(C(F)(F)F)c6)nc5CC[C@]4(C)[C@H]3CC[C@]12C | 94.5% (inactive) |
| Ic1ccc(Nc2nc3nonc3nc2Nc2ccc(I)cc2)cc1 | -28.2% (active) |
| CCOC(=O)c1cnn(CC(C)O)c1NC(=O)NCc1cccc(F)c1 (stereo not given) | 92.2% (inactive) |
| NC(=O)c1ccccc1OCC(=O)Nc1ccc(Cl)c(Cl)c1 | 83.3% (inactive) |
| COC1C(O)CC(OC2CC(OC3CC(O[C@@H]4C(=O)c5c(cc6cc(OC7CC(OC8CC(O)C(O)C(C)O8)C(O)C(C)O7)c(C)c(O)c6c5O)CC4[C@H](OC)C(=O)O)OC(C)C3O)OC(C)C2O)OC1C (stereo not given in full) | -0.0213% (active) |
| COC(=O)c1c2c(c(C)[n+]([O-])c1C)C(=O)C(NCc1ccccc1)=CC2=O | -16.6% (active) |
| Cc1cc(N2CCN(CC(=O)Nc3ccc4c(ccn4Cc4ccccc4)c3)CC2)nc(N2CCOCC2)n1 | 67.7% (inactive) |
| COC(=O)c1ccc2c(c1)c1c(C)c3cnccc3c(C)c1n2C | -82.3% (active) |
| CCN1C(=O)N(CC)C2C1NN=c1s/c(=C\c3ccc(OC)cc3)c(=O)n12 (stereo not given) | 23.9% (inactive) |
| O=C(O)c1cn(C2CC2)c2cc(N3CCN(C(=O)N4CCOCC4)CC3)c(F)cc2c1=O | 97.3% (inactive) |
| CCOC(=O)C#Cc1c(C(=O)OCC)nnn1[C@@H]1O[C@H](COC)[C@@H](OC)[C@H]1OC | 93.8% (inactive) |
| COC(=O)c1nc(-c2ccccc2)oc1S(=O)(=O)N1CCCC(C)C1 (stereo not given) | 84.7% (inactive) |
| O=C1O[C@@H](c2ccccc2Cl)[C@@H]2c3cc4c(cc3CCN12)OCO4 | 78.7% (inactive) |
| O=c1oc2c(cc1-c1ccccc1)c(=O)[nH]c1ccccc12 | 95.5% (inactive) |
| COc1ccc(C2CC(c3ccccc3)=NN2C(=O)c2cc(OC)c(OC)c(OC)c2)cc1O (stereo not given) | 25.9% (inactive) |
